Vaccinia mCherry: inhibitors of vaccinia virus infection (mCherry reporter signal) | Vaccinia virus mCherry reporter infection, fluorescence | Potency, µM (top dose mostly 36.5 µM), hits mostly inhibitors | actives 0.63% (n = 310,000); calls by dose curve; tested in A549 cells; note: nearly all actives have a fitted effect of over 35% in size
HCMV antiviral: human cytomegalovirus inhibition; activity change, negative = inhibition, % at 57.5 µM; HFF cells, HCMV-luciferase reporter, 72 h; hits give low values; actives 4.5% (n = 410,000); AID 1259415; in the data active = activity change below about -60%; inconclusive = no clear call, values can overlap the other calls; inactive = above about -39%
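Two-dose cell screen: HFF monolayers treated with compounds and infected with luciferase-expressing HCMV at 1 PFU/cell, 72 h at 37C, then lysed for luciferase measurement.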
Vaccinia Venus: vaccinia inhibition (Venus reporter); Vaccinia virus Venus reporter expression, fluorescence; actives 0.46% (n = 330,000); AID 720580; Potency, µM (series often up to 36.5 µM), actives largely listed as inhibitors; calls by dose curve; tested in A549 cells; note: nearly all actives have a fitted effect of over 30% in size
FMDV inh: blocks foot and mouth disease virus; Potency, µM (doses to about 57.9 µM), most hits filed as inhibitors; FMDV antiviral cell-based qHTS; actives 1.2% (n = 410,000); AID 1159524; calls by dose curve; tested in HEK293T cells; note: read-out not given here; nearly all actives have a fitted effect of over 45% in size
LASV entry inh: Lassa virus entry inhibition. actives 1.2% (n = 300,000). Lassa virus pseudotype entry inhibition, cell reporter. Potency, µM (highest dose often 37.9 µM), most hits filed as inhibitors; calls by dose curve; tested in HEK293 cells; note: nearly all actives have a fitted effect of over 50% in size
Marburg entry inh: inhibitors of Marburg virus binding or cell entry | AID 540276 | Potency, µM (doses to about 37.8 µM), hits mostly inhibitors | actives 1.8% (n = 300,000) | Marburg virus pseudotyped entry inhibition, cell reporter; calls by dose curve; tested in HEK293 cells
Hits are given with their value; n = inactive; u = inconclusive; x = not tested or not shown; + = active, no number; ! = not active in a repeat; [ ] = another dose, or the depositor's remark. An excerpt weighted towards active compounds, which were near 6.5% of everything screened.

SMILES | Vaccinia mCherry | HCMV antiviral | Vaccinia Venus | FMDV inh | LASV entry inh | Marburg entry inh
COc1cc(OC)c(NC(=O)c2ccc3nc(C(C)C)oc3c2)cc1Cl | n | n | n | 13µM | n | x
CCn1cc(C(=O)N2CCN(c3ccccc3)CC2)c(=O)c2cc(S(=O)(=O)N3CCC(C)CC3)ccc21 | n | n | n | n | n | u
COc1ccc(CN2C3CCCC2CC(NC(=O)Nc2cccc(C)c2)C3)cc1 (stereo not given) | n | n | n | n | u | 4.6µM
CC(C)CCn1c(COc2ccccc2)n[nH]c1=S | n | -62 | n | n | n | n
Cn1cc(/C=N/NC(=O)COc2ccccc2[N+](=O)[O-])c2ccccc21 | x | -63.6 | x | n | n | n
COC(=O)C/C=C/C(C)C(OC)c1ccccc1Br (stereo not given) | x | x | x | x | x | n
COc1cccc(Nc2nccc3[nH]c(-c4cccc(C(F)(F)F)c4)nc23)c1 | x | n | x | x | x | x
Oc1cccc(Nc2nccc3[nH]c(-c4cccc(OC(F)(F)F)c4)nc23)c1 | x | n | x | x | x | x
O=C(c1cnc(N2CCN(c3ncccn3)CC2)c2ccccc12)N1CCN(c2ccccn2)CC1 | u | u | n | 28µM | 11µM | u
CCC(C)Sc1ccc(-c2nc3cc(C)ccn3c2NC2CCCCC2)cc1 (stereo not given) | n | -102! | u | u | x | x
N#Cc1ccc(OCc2cn(CC(=O)c3ccc(O)cc3)nn2)cc1 | x | x | x | x | n | x
O=C(CCS(=O)(=O)c1ccc(F)cc1)Nc1nnc(-c2ccc(F)cc2)o1 | 10µM | n | u | n | n | n
O=C(C1CCC1)N1CC(=O)N2[C@H](CO)[C@@H](c3ccc(Br)cc3)[C@@H]2C1 | x | n | x | x | x | x
Cc1cccn2c(=O)c(C(=O)NCCc3ccc(S(N)(=O)=O)cc3)c(O)nc12 | n | n | n | n | x | n
O=C(CNc1cc(S(=O)(=O)N2CCCC2)ccc1OCC(F)(F)F)Nc1ccc(SC(F)F)cc1 | u | -63 | u | n | 18µM | 8.2µM
O=C(N/N=C/c1cc(Br)c(O)c(Br)c1O)c1ccc2c(c1)OCCO2 | u | -81.8 | u | n | u | n
CCN(CC)c1cc(C)c2cc(NC(=O)/C=C/c3ccc(C)cc3)ccc2n1 | n | n | n | n | n | u
CCOc1cc(CNc2ccc(O)cc2)ccc1OCc1ccc(Cl)cc1 | n | n | n | n | n | u
Cc1ccc(NC(=O)CC2CC2)cc1-c1ccc(C(=O)NCC2CC2)cc1 | x | x | x | x | 4µM | x
O=C(C1CCCN(S(=O)(=O)c2cccc3nsnc23)C1)N1CC=C(c2ccccc2)CC1 (stereo not given) | u | -61.4 | u | 20µM | u | u
Cc1ccc2[nH]c3c(c2c1)CN(C(=O)CC1(c2ccccc2)CC(=O)N(Cc2cccnc2)C1=O)CC3 (stereo not given) | n | x | n | n | x | x
COC(=O)C1=C(C)N(Cc2ccccc2)C(=NCC2CC2)NC1c1cccc(C(F)(F)F)c1 (stereo not given) | x | x | x | x | x | n
CN1CCN(C(=O)c2ccc(N3CC4ON=C(c5c(F)cccc5Cl)C4C3)cc2)CC1 (stereo not given) | x | n | x | x | x | x
COc1ccccc1CNC(=O)c1cc2cc3ccc(Cl)cc3nc2o1 | n | n | n | n | u | n
COc1cc(=O)n2c(c1C(=O)N(C)Cc1nonc1C)CCN(Cc1cccc(Cl)c1)CC2 | n | x | n | n | x | x
SMILES | Vaccinia mCherry | HCMV antiviral | Vaccinia Venus | FMDV inh | LASV entry inh | Marburg entry inh
COc1c2ccccc2nn1CCCCCO | x | n | x | x | x | x
CN(C)S(=O)(=O)c1cccc(C(=O)Nc2ccc(N3CCOCC3)cc2)c1 | n | -79 | n | n | n | n
COC(=O)C1=C(C(=O)OC)[C@@H]2N(CC=C(C)C)c3ccccc3[C@@]23CCC(=O)N(Cc2cccc(C(F)(F)F)c2)C3=N1 | x | x | x | x | u | n
Cc1ccccc1NC(=O)CSc1nc(-c2ccc(F)cc2)nc2c1Cc1ccccc1O2 | n | n | n | n | n | n
Cc1cc(S(=O)(=O)NC(C)C)ccc1OCC(=O)N1CCN(Cc2ccc3c(c2)OCO3)CC1 | n | -84 | u | u | 8.2µM | u
CN(C)S(=O)(=O)c1ccc(Nc2nc(C3CC3)nc3c2nnn3Cc2ccccc2Cl)cc1 | n | -79 | n | 5µM | u | n
O=S(=O)(c1ccccc1)N1N=C(c2ccc(Br)cc2)CC1c1ccco1 (stereo not given) | n[7.34 µM] | -60.3 | n[7.34 µM] | n | x | x
Cc1oc(-c2ccccc2NC(=O)c2ccccn2)nc1CNC(=O)c1ccc(Oc2ccccc2)o1 | n | x | n | n | x | x
O=C(CSc1ncn[nH]1)NCCc1ccc(Cl)cc1Cl | n | n | n | n | n | u
CCC(=O)NC(c1cccs1)c1cc([N+](=O)[O-])c2cccnc2c1OC (stereo not given) | x | -87 | x | n | x | x
COc1ccc(N=Nc2ccc(CO)cc2)cc1 | n | n | n | n | 1µM | u
O=S(=O)(c1ccccc1C(F)(F)F)N1CCN(c2nc(-c3ccccc3)nc3ccccc23)CC1 | n | x | n | x | x | x
Cc1cc(Cl)ccc1OCC(=O)N(Cc1cccs1)C1CCS(=O)(=O)C1 (stereo not given) | u | n | n | n | n | u
Oc1c(Cl)cc(Cl)cc1/C=C/c1ccc2cccc(O)c2n1 | 2.51µM | n | n | n | u | u
CCCn1c(=N)n(CC(O)COc2ccc(C)cc2)c2ccccc21 (stereo not given) | n | n | n | u | u | u
C/C(=N\Nc1nc2ccccc2[nH]1)c1ccc(C)o1 | n | n | n | n | n | u
O=[N+]([O-])c1c(Nc2cccc(O)c2)cc(Cl)c2nonc12 | u | -102 | u | 22µM | u | u
O=C(Nc1cccc2ncccc12)c1cccc(F)c1 | x | n | x | n | n | n
COc1cccc(N2CCN(c3ncnc4c3[nH]c3ccc(F)cc34)CC2C)c1 (stereo not given) | x | -97.1 | 7.08µM | 2µM | 2.82µM | u
O=C(CCn1cnc2onc(-c3ccc(F)cc3)c2c1=O)Nc1ccc(F)c(Cl)c1 | n | -67.3 | n | n | n | x
O=C(Nc1ccccc1C(=O)NCC1CC1)c1cccs1 | x | n | x | x | x | x
Cc1ccc2nc(-c3sc4nc(C)cc(C)c4c3N)[nH]c2c1 | u | n | u | n | 13µM | u
COc1ccc(S(=O)(=O)Nc2ccc(Cc3ccncc3)cc2)cc1OC | u | -65.4 | n | n | u | 1.41µM
CC[C@H](C)[C@@H]1OC(=O)[C@@H](C)[C@@H](CC)NC(=O)[C@H](C)N(C)C(=O)C(C)(C)C(=O)C(C)NC(=O)[C@H](Cc2ccccc2)N(C)C(=O)[C@H](C(C)C)N(C)C(=O)CNC(=O)[C@H](CC(C)C)N(C)C(=O)CNC1=O (stereo not given in full) | 2µM | x | 2.24µM | n | x | x
O=C(Nc1ccccc1F)c1nc(S(=O)(=O)Cc2ccccc2F)ncc1Cl | n | -109 | u | u | u | u
SMILES | Vaccinia mCherry | HCMV antiviral | Vaccinia Venus | FMDV inh | LASV entry inh | Marburg entry inh
CCCC(=O)N1c2ccccc2-c2nnc(SC)nc2OC1c1sccc1C (stereo not given) | n | n | n | n | n | n
O=C(C1CCN(S(=O)(=O)c2ccc3ccccc3c2)CC1)N1CCN(c2ncccn2)CC1 | n | n | n | 28.2µM | u | u
Cc1cccc(CNC(=O)c2cccc(NC(=O)N3CCSc4ncccc43)c2)c1 | n | + | n | n | n | x
COc1cccc(-c2nn(C)c3sc(C(=O)NCc4cc(OC)ccc4OC)cc23)c1 | n | n | n | u | n | n
CCCN1CNc2c(c(=O)[nH]c(=S)n2CCc2cc(Cl)ccc2Cl)C1 | n | x | n | x | x | x
CCOc1cccc2cc(C(=O)NCc3ccccc3)c(=N)oc12 | x | x | x | n | x | x
COc1ccc(CCC(=O)N2CCN(c3cccc(C)c3C)CC2)cc1 | n | -79.6 | n | n | x | n
Cc1ccc(C2NC(=O)c3n[nH]c(C)c32)cc1 (stereo not given) | x | n | x | x | x | x

From PubChem
